# Hits are enriched below; roughly 0.9% of the tested compounds scored in any of these assays.
# TR-FRET SRC-2 ct: TR-FRET artefact, counter-screen to PPARgamma/SRC-2 agonist assay; AID 1049; stronger effect = higher value; TR-FRET ratio at 8 µM; hit rate 0.4% among 200,000
# PPARg SRC1 recr: agonists of human PPARgamma SRC-1 coactivator recruitment. hit rate 0.41% among 200,000. activation, % at 8 µM. PPARgamma-SRC-1 coactivator recruitment biochemical assay; in the data active means activation above about 19%;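 further: 0% = DMSO and 100% = reference agonist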
# Target sequence (P37231 whole entry, looked up): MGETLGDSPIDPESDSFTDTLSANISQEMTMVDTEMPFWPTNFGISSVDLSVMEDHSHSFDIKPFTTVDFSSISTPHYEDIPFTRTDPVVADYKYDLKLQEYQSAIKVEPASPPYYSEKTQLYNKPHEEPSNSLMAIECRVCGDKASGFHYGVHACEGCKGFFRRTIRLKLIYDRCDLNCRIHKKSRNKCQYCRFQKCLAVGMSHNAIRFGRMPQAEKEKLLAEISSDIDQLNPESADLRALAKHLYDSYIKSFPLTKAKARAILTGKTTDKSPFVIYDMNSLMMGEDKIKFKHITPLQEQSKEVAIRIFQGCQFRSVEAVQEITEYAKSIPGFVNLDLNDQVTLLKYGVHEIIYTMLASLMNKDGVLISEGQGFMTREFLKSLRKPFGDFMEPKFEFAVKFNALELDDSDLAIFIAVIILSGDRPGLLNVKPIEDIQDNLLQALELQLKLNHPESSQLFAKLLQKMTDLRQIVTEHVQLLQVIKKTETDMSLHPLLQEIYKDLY
# SRC3 TRFRET art: counter-screen for PPARgamma SRC-3 recruitment agonists: TR-FRET artefact; TR-FRET ratio at 8 µM; hit rate 0.39% among 99,000; PPARgamma/SRC-3 format; stronger effect = higher value
# PPARg SRC3 recr: promotes SRC-3 coactivator recruitment by human PPARgamma; hit rate 0.26% among 200,000; activation, % at 8 µM; biochemical PPARgamma/SRC-3 coactivator recruitment assay; P37231; in the data active means activation above about 23%;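 further: 0% = DMSO and 100% = reference agonist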
# SRC1 TRFRET art: flags TR-FRET format artefacts in PPARgamma SRC-1 recruitment agonist screen; hit rate 0.34% among 99,000; AID 1051; TR-FRET detection artefact counter-screen, emission ratio; stronger effect = higher value; TR-FRET ratio at 8 µM; in the data active means TR-FRET ratio above about 2300
# PPARg SRC2 recr: promotes SRC-2 coactivator recruitment by human PPARgamma; P37231; PPARgamma LBD-SRC-2 recruitment, biochemical; activation, % at 8 µM; hit rate 0.34% among 200,000; AID 1032; in the data active means activation above about 22%;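 further: 0% = vehicle and 100% = reference agonist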
# PPARg SRC2 conf: confirmation of agonists of SRC-2 recruitment by human PPARgamma. biochemical SRC-2 recruitment by PPARgamma. activation, % at 8 µM. shares compounds with PPARg SRC3 recr. hit rate 52% among 790; in the data active means activation above about 22%;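 further: 0% = vehicle alone and 100% = reference agonist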
# PPARg SRC1 ag: human PPARgamma SRC-1 recruitment agonism, confirmation. shares compounds with PPARg SRC3 recr. PPARgamma–SRC-1 coactivator recruitment biochemical assay. activation, % at 8 µM. hit rate 43% among 790. AID 1300; in the data active means activation above about 20%;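 further: 0% = vehicle wells and 100% = reference agonist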
# PPARg SRC3 conf: confirmation of agonists of SRC-3 recruitment by human PPARgamma; shares compounds with PPARg SRC3 recr; biochemical PPARgamma-SRC-3 coactivator recruitment, agonist mode; activation, % at 8 µM; hit rate 29% among 790; AID 1301; in the data active means activation above about 24%;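 further: 0% = vehicle wells and 100% = reference agonist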
# Starred values were filed as active, the others as inactive; x = no result shown. Unless noted, no stated cut-off is given here; in the data, active means TR-FRET ratio above about 2000; inactive means the rest.
SMILES,TR-FRET SRC-2 ct,PPARg SRC1 recr,SRC3 TRFRET art,PPARg SRC3 recr,SRC1 TRFRET art,PPARg SRC2 recr,PPARg SRC2 conf,PPARg SRC1 ag,PPARg SRC3 conf
Cc1ccc(CNC(=O)CNS(=O)(=O)c2ccc3nc(C)sc3c2)cc1,1532,6,1571,5,1596,8,x,x,x
O=C(C1=C[C@@H](c2ccc(C(F)(F)F)cc2)C[C@@H](OCc2ccc(CO)cc2)O1)N1CCOCC1,1870,7,1614,1,1750,24*,x,x,x
N/C(=N\OC(=O)COc1ccc(Br)cc1)c1cccnc1,1617,8,1430,3,1675,-1,x,x,x
CCc1c(C)nc2c(Br)cccc2c1SCCC#N,1953,11,2026,12,2367*,19,x,x,x
Cc1sc(Cc2nc(O)cs2)nc1-c1ccccc1,1564,4,1625,-2,1713,-4,x,x,x
O=C1N/C(=N\c2ccccn2)SC1Cc1ccc(Cl)cc1 (configuration not stated),1482,4,1727,0,1724,5,x,x,x
O=[N+]([O-])c1cnn(-c2nc(-c3cccs3)cc(C(F)(F)F)n2)c1,1713,7,1534,-1,1846,9,x,x,x
CCC(C)NS(=O)(=O)c1ccc(OCC(=O)NCc2ccccn2)cc1 (configuration not stated),1439,0,1237,-1,1686,0,x,x,x
Cc1cccc(Nc2nc(-c3ccccc3)c(C(=O)Nc3cccnc3)s2)c1,2484*,29*,3117*,27*,3448*,38*,57*,44*,38*
COc1ccc(CCNC(=O)CSc2nncs2)cc1,1581,6,1419,1,1955,-6,x,x,x
O=C(N/N=C/c1sc(N2CCOCC2)nc1-c1ccccc1)c1ccccc1O,1451,1,1407,-5,1582,-1,x,x,x
FC(F)Oc1ccc(NC(=S)NCc2ccccc2)cc1,1417,-2,1564,-2,1600,-8,x,x,x
O=C(CSc1ccccc1)NCCCN1CCOCC1,1558,4,x,-12,x,-3,x,x,x
COc1cc(NC(=O)c2cc3c(=O)n(C)c4ccccc4c3n2C)cc(OC)c1OC,1684,22*,x,28*,x,11,7,5,4
O=C(Cc1ccccc1)Nn1c(O)c(/C=C2\C=Nc3ccccc32)sc1=S,1652,14,1630,14,2099,24*,7,7,8
CCOc1ccc(NC(=S)C(C#N)=C2N(C)c3ccccc3N2C)cc1,1563,23*,1702,0,1817,18,0,-1,3
Cc1ccc(-c2csc3ncnc(-n4nnc5ccccc54)c23)cc1,1648,-5,2064*,3,1803,-8,x,x,x
O=C1NC(=S)S/C1=C\c1ccc(SCc2ccco2)o1,1647,21*,1738,14,1829,33*,2,6,2
COc1ccc(Nc2ccc3c(c2)=NC2(CCCCC2)[N+]=3[O-])cc1,2020*,24*,x,28*,x,19,15,15,10
C#CCn1c(=NC(=O)c2ccc(Cl)s2)sc2cccc(OC)c21,1639,10,x,30*,x,6,x,x,x
COc1cc2oc(=O)c(Br)c(C)c2c(OC)c1OC,2553*,41*,x,62*,x,46*,40*,34*,24*
CCOC(=O)/C(C#N)=C\C=C1C=CN(C)C=C1,1925,24*,x,21,x,32*,15,9,9
CCOC(=O)c1ccc(NC(=O)CCc2nc(-c3ccc(Cl)cc3)no2)cc1,1790,2,x,-12,x,1,x,x,x
COc1ccc(Nc2cc(C)c3ccccc3n2)cc1,1594,13,1923,-2,1815,-3,x,x,x
COc1ccc(OC)c(-c2cc(C3CCN(C(=O)OC(C)(C)C)CC3)[nH]n2)c1,1662,-6,1831,-1,1793,13,x,x,x
O=C(Oc1cccc(/C=N/Nc2nc(Nc3ccccc3)nc(N3CCOCC3)n2)c1)c1ccco1,1371,3,1515,1,1676,-3,x,x,x
Cc1nnc(SCC(=O)Nc2ccc(S(=O)(=O)N3CCCC3)cc2)n1N,1640,6,x,0,x,5,x,x,x

# Screening results (PubChem BioAssay)
